Compound activity deposited in PubChem BioAssay by The Scripps Research Institute Molecular Screening Center.
The list is not random: actives were taken first. Their share in the collection is about 3.1%.
PAFAH1B2 inh = inhibitors of human PAFAH1B2; P68402; recombinant PAFAH1B2, FP-rhodamine activity probe, fluorescence polarization; inhibition, % at 3.39 µM; actives 1.2% (n = 340,000); AID 492953;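 active = inhibition above the mean of all tested compounds plus 3 SD, cut at about 24% in these data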;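 also: 0% = enzyme with DMSO and 100% = wells lacking PAFAH1B2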
pPAFAH FP inh = inhibitors of human plasma PAF acetylhydrolase (pPAFAH) | Q13093 | recombinant pPAFAH, FP-rhodamine probe fluorescence polarization | inhibition, % at 3.39 µM | actives 1.5% (n = 330,000) | AID 463082;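 active = inhibition above the mean inhibition across the screen plus 3 SD, cut at about 25% in these data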;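 also: inhibitors block binding of the rhodamine activity-based probe so polarization drops; 0% = enzyme with DMSO and 100% = wells lacking pPAFAH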
PAFAH2 FP inh = inhibitors of human PAFAH2. recombinant PAFAH2, FP-rhodamine activity probe, fluorescence polarization. actives 0.99% (n = 340,000). Q99487. AID 492956. inhibition, % at 3.39 µM;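 active = inhibition above the mean over all tested compounds plus 3 SD, cut at about 30% in these data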;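 also: inhibitors block probe labeling of enzyme so polarization drops; 0% = enzyme with DMSO and 100% = wells lacking PAFAH2 protein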
Rin1 Abl inh = human Rin1-Abl interaction inhibition; P00519+Q13671; inhibition, % at 7.35 µM; actives 0.4% (n = 360,000); TR-FRET Rin1/Abl binding, biochemical; AID 588664; in the data active = inhibition above about 5%, passing the limit was not always enough
Target sequence (P00519 whole entry, looked up): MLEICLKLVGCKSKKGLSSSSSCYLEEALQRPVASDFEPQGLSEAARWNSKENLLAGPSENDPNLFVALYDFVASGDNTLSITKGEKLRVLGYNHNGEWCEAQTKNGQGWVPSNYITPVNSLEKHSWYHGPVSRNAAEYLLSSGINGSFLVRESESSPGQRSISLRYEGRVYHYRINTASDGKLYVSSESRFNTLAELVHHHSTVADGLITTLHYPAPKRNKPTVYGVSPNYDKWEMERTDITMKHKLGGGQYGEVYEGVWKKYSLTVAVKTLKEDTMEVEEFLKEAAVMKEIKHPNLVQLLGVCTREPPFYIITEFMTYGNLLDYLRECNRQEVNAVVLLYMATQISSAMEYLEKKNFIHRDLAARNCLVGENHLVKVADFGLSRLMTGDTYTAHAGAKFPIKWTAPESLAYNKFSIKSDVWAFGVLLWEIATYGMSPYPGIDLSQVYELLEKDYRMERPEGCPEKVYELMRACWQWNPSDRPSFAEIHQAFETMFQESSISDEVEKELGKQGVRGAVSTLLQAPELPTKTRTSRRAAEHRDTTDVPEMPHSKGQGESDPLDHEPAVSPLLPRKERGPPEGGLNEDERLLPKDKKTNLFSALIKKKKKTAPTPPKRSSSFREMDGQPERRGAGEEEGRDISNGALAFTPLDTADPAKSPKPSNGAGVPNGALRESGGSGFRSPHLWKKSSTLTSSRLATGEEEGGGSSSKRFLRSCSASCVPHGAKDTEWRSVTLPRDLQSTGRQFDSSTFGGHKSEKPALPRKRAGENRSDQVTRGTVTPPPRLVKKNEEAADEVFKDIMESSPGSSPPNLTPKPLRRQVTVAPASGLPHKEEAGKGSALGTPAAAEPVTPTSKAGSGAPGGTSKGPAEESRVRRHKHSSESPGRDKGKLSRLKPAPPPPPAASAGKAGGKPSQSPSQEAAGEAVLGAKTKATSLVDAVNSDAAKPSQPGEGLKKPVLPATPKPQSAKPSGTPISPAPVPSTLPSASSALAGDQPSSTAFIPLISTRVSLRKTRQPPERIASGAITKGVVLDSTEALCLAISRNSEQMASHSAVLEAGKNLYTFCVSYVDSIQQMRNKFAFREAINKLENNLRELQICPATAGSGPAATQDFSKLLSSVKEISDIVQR
Target sequence (Q13671 whole entry, looked up): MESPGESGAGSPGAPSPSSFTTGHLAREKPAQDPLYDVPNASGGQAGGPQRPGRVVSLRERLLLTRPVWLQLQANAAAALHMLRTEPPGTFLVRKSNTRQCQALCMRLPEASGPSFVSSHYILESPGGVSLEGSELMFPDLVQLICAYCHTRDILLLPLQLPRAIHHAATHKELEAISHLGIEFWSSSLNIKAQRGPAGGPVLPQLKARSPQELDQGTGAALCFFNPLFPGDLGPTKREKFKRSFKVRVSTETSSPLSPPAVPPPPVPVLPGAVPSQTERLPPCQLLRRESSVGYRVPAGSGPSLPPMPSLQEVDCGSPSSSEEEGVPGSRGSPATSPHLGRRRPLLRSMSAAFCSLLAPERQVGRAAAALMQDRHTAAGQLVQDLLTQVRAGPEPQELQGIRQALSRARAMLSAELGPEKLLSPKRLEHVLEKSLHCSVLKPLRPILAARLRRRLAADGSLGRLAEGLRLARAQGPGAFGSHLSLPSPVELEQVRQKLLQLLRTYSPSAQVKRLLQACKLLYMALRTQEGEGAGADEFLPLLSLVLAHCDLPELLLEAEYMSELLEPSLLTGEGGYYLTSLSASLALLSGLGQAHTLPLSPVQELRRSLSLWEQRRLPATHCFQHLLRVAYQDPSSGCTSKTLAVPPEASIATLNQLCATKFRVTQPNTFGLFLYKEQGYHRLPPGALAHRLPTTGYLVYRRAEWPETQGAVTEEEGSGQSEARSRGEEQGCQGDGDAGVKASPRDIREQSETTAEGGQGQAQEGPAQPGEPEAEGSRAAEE
E coli Lon inh = inhibitors of E. coli Lon protease. inhibition, % at 7.94 µM. AID 602123. purified E. coli Lon protease, fluorescence polarization. actives 0.42% (n = 360,000); in the data active = inhibition above about 13%, passing the limit was not always enough;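 also: 0% = enzyme with probe and DMSO and 100% = no enzyme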
PAFAH1B3 FP inh = inhibitors of human PAFAH1B3; actives 0.28% (n = 340,000); inhibition, % at 3.39 µM; Q15102; recombinant PAFAH1B3, FP-rhodamine probe, fluorescence polarization;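 active = inhibition above the screen-wide average of all tested compounds plus 3 SD, cut at about 25% in these data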;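 also: 0% = enzyme with DMSO only and 100% = wells lacking PAFAH1B3 protein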
Rin1-Abl confirm = confirmation of inhibitors of human Rin1-Abl interaction; shares compounds with Rin1 Abl inh; TR-FRET Rin1-Abl binding, purified proteins; inhibition, % at 7.35 µM; actives 49% (n = 1,300)
GFP quencher = counter-screen for Rin1-Abl inhibitors: GFP fluorescence quenchers; inhibition, % at 6.75 µM; inhibitors/quenchers counterscreen; shares compounds with Rin1 Abl inh; actives 8.5% (n = 1,300); AID 602125;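 also: ABL1-eGFP fusion protein alone without its partner RIN1-SBP; 0% = protein with vehicle and 100% = wells lacking protein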
GFP quench dose = quenches GFP in dose response, Rin1-Abl counter-screen; shares compounds with Rin1 Abl inh; GFP fluorescence interference/quenching counterscreen; IC50, µM; 230 tested, under 10 active; AID 602182; call rule not given here;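 also: ABL1-eGFP fusion protein alone without its RIN1 binding partner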
* marks the source's active call; other numbers are inactive results. Rule as the data show it, unless noted: active = inhibition above about 6.5%; inactive = the rest.

Results for Cn1c(SCC(=O)NN2C(=O)NC(C)(c3ccccc3)C2=O)nnc1-c1ccncc1 (configuration not stated) ?
PAFAH1B2 inh: 7; pPAFAH FP inh: 1; PAFAH2 FP inh: -1; Rin1 Abl inh: 4; E coli Lon inh: -13; PAFAH1B3 FP inh: 10

What do the screens show for `O=c1[nH]c(CSc2ccccn2)nc2c1oc1ccccc12`?
PAFAH1B2 inh: 8; pPAFAH FP inh: 3; PAFAH2 FP inh: 7; Rin1 Abl inh: 9.9*; E coli Lon inh: -7; PAFAH1B3 FP inh: 0; Rin1-Abl confirm: -4; GFP quencher: 1

Results for O=C(O)c1ccc(-c2ncc[nH]2)cc1 ?
PAFAH1B2 inh: 1; pPAFAH FP inh: -7; PAFAH2 FP inh: 5; Rin1 Abl inh: 9.3*; E coli Lon inh: -1; PAFAH1B3 FP inh: 10; Rin1-Abl confirm: 1; GFP quencher: 0

How did O=C1NC[C@@H](CCCCN2C[C@H](Cc3ccc(O)cc3)N(CCc3ccccc3)C(=O)C2=O)N(CCc2ccccc2)C1=O do in these assays?
E coli Lon inh: -2

What do the screens show for `Cc1c(CCC(=O)NC2CC2)c(=O)oc2c(C)c(O)ccc12`?
PAFAH1B2 inh: 6; pPAFAH FP inh: -1; PAFAH2 FP inh: 5; Rin1 Abl inh: -2; E coli Lon inh: 5; PAFAH1B3 FP inh: 5

Results for O=C1CCCC(O)=C1N=Nc1ccc(C(=O)O)cc1 ?
PAFAH1B2 inh: 39*; pPAFAH FP inh: 31*; PAFAH2 FP inh: 52*; Rin1 Abl inh: 6.7*; E coli Lon inh: -2; PAFAH1B3 FP inh: 50*; Rin1-Abl confirm: 2; GFP quencher: 3

How did O=C(Cn1[nH]c(=O)c2ccccc2c1=O)Nc1ccc(-c2nnc3n2CCCCC3)cc1 do in these assays?
PAFAH1B2 inh: 2; pPAFAH FP inh: 0; PAFAH2 FP inh: 0; Rin1 Abl inh: 12*; E coli Lon inh: -7; PAFAH1B3 FP inh: 0; Rin1-Abl confirm: 10*; GFP quencher: 0

Results for O=C(NCCN1C(=O)S/C(=C/c2cccnc2)C1=O)c1ccc(S(=O)(=O)N2CCCC2)cc1 ?
PAFAH1B2 inh: 4; PAFAH2 FP inh: 2; Rin1 Abl inh: -2; E coli Lon inh: -3; PAFAH1B3 FP inh: 9

What do the screens show for `CC[C@@]1(C(=O)OC)N[C@H](CN(C)C(=O)COc2ccccc2)[C@@H]2C(=O)N(Cc3ccccc3)C(=O)[C@@H]21`?
PAFAH1B2 inh: 2; pPAFAH FP inh: 1; PAFAH2 FP inh: 12; Rin1 Abl inh: -2; E coli Lon inh: -1; PAFAH1B3 FP inh: 2

Results for COc1ccc(NC(=O)Cn2c(=O)n(CC3CCCO3)c(=O)c3cc(OC)c(OC)cc32)cc1OC (configuration not stated) ?
PAFAH1B2 inh: -4; pPAFAH FP inh: 2; PAFAH2 FP inh: 2; Rin1 Abl inh: 9.9*; E coli Lon inh: -9; PAFAH1B3 FP inh: 4; Rin1-Abl confirm: 8.8*; GFP quencher: 0

What do the screens show for `CN(CCc1ccccc1)C(=O)c1ccc(NC(=O)Cc2cccc(NC(=O)C3CCN(C(=O)C4CCCC4)CC3)c2)cc1`?
PAFAH1B2 inh: -1; PAFAH2 FP inh: -1; Rin1 Abl inh: 12*; E coli Lon inh: -5; PAFAH1B3 FP inh: 0; Rin1-Abl confirm: 16*; GFP quencher: 0

Results for O=C(O)c1ccc(CSc2nnc(-c3cccnc3)n2-c2ccc(Br)cc2)cc1 ?
PAFAH1B2 inh: 2; pPAFAH FP inh: -4; PAFAH2 FP inh: -3; Rin1 Abl inh: 21*; E coli Lon inh: 4; PAFAH1B3 FP inh: 3; Rin1-Abl confirm: 33*; GFP quencher: 0; GFP quench dose: >68

How did Cc1ccc(C(=O)NC(=S)NNC(=O)c2ccccc2O)cc1 do in these assays?
PAFAH1B2 inh: 8; pPAFAH FP inh: 11; PAFAH2 FP inh: 18; Rin1 Abl inh: 3; E coli Lon inh: -12; PAFAH1B3 FP inh: 10

What do the screens show for `Cc1ccc(C(=O)N2CC(C)CC(C)C2)cc1NC1=NC2CS(=O)(=O)CC2S1` (configuration not stated)?
PAFAH1B2 inh: 3; pPAFAH FP inh: 4; PAFAH2 FP inh: 0; Rin1 Abl inh: 22*; E coli Lon inh: -5; PAFAH1B3 FP inh: -1; Rin1-Abl confirm: 26*; GFP quencher: 0; GFP quench dose: >68

Results for CC(C)(C)[C@H]1COC(=O)CC/C=C\C[C@@H](CC(=O)N(CCO)Cc2ccccc2)C(=O)N1 ?
PAFAH1B2 inh: 0; pPAFAH FP inh: -2; PAFAH2 FP inh: -2; Rin1 Abl inh: -1; E coli Lon inh: -3; PAFAH1B3 FP inh: 8

Results for CCn1c(S(=O)(=O)O)nc2ccccc21 ?
PAFAH1B2 inh: 2; pPAFAH FP inh: 0; PAFAH2 FP inh: 14; Rin1 Abl inh: -1; E coli Lon inh: 7; PAFAH1B3 FP inh: 6

Results for Cc1nc(C)c(C(=O)OC(C)C(=O)Nc2ccc(F)cc2)s1 (configuration not stated) ?
PAFAH1B2 inh: 6; pPAFAH FP inh: 7; PAFAH2 FP inh: 5; Rin1 Abl inh: -2; E coli Lon inh: 0; PAFAH1B3 FP inh: -8

How did CC[C@]12c3[nH]c4ccc(Cl)cc4c3CCN1C(=O)[C@@H](CC(=O)NCC13CC4CC(CC(C4)C1)C3)C[C@@H]2C(=O)N1CCN(C(=O)c2ccco2)CC1 do in these assays?
PAFAH1B2 inh: -1; pPAFAH FP inh: 1; PAFAH2 FP inh: -2; Rin1 Abl inh: 21*; E coli Lon inh: 5; PAFAH1B3 FP inh: 10; Rin1-Abl confirm: 16*; GFP quencher: -1

What do the screens show for `Cc1ccc(S(=O)(=O)NCC(=O)OCc2csc(-c3ccccc3)n2)cc1`?
PAFAH1B2 inh: 2; pPAFAH FP inh: 5; PAFAH2 FP inh: -8; Rin1 Abl inh: 0; E coli Lon inh: -8; PAFAH1B3 FP inh: 2

What do the screens show for `CC(=O)c1ccc(OCC(O)CN2CCN(c3ccccn3)CC2)cc1` (configuration not stated)?
pPAFAH FP inh: 6; Rin1 Abl inh: 9.3*; E coli Lon inh: -1; Rin1-Abl confirm: -1; GFP quencher: 0

What do the screens show for `O=C(Nc1cc(N2CCOCC2)ncn1)NC1(C(F)(F)F)Oc2ccccc2O1`?
PAFAH1B2 inh: 1; pPAFAH FP inh: 2; PAFAH2 FP inh: 3; Rin1 Abl inh: 9.8*; E coli Lon inh: 11; PAFAH1B3 FP inh: 10; Rin1-Abl confirm: 4; GFP quencher: 0

What do the screens show for `COc1ccc(Br)cc1CN(C)C(=O)c1ccccc1OCc1c(C)noc1C`?
PAFAH1B2 inh: -2; pPAFAH FP inh: 3; PAFAH2 FP inh: 6; Rin1 Abl inh: 9.0*; E coli Lon inh: 7; PAFAH1B3 FP inh: 0; Rin1-Abl confirm: -1; GFP quencher: -2

How did O=C(Nc1ccc(Br)cc1)C1CCCN(C2=NS(=O)(=O)c3ccccc32)C1 (configuration not stated) do in these assays?
PAFAH1B2 inh: -4; pPAFAH FP inh: 0; PAFAH2 FP inh: 3; Rin1 Abl inh: 2; E coli Lon inh: -8; PAFAH1B3 FP inh: -3
